# Measurements from publication PMC7862700, “An all-to-all approach to the identification of sequence-specific readers for epigenetic DNA modifications on cytosine”.
# Assays:
# Test in all cases: DAPPL (digital affinity profiling via proximity ligation, sequencing); 10 mM Tris-HCl pH 7.5, 50 mM NaCl, 1 mM DTT, 4% glycerol, room temperature, 30 min; GST-TFs on glutathione beads, 16-mer random dsDNA library, 0.1% formaldehyde crosslink after washing; high values mean tight binding
# [1] = target: T1, FEV (Homo sapiens, UniProt Q99581 1-238); settings: protein: recombinant; tags: N-terminal GST; dsDNA, one strand shown
# T1 sequence: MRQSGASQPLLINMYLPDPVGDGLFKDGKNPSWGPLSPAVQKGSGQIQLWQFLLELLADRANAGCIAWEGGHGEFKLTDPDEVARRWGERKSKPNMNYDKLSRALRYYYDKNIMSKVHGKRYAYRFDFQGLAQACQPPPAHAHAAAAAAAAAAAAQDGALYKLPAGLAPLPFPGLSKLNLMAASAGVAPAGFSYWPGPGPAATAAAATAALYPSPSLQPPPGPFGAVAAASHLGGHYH
# In short: (§1)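 Human transcription factors fused to GST were expressed in yeast, captured on glutathione beads, given DNA barcodes and pooled with a GST-only negative control. Pools were incubated with 200 nmole of a 16-mer random double-stranded DNA library in Tris/NaCl/DTT/glycerol buffer at room temperature for 30 min. They were then washed, crosslinked with 0.1% formaldehyde, proximity-ligated (BsaI/T4 ligase, 1 h, 37 °C), PCR-amplified and sequenced on an Illumina NextSeq500. Binding signal is each 6-mer's read frequency for a factor divided by its frequency for the GST control.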
# [2] = target: ETV5 (Homo sapiens, UniProt P41161 1-510); settings: protein: recombinant; tags: N-terminal GST; dsDNA, one strand shown
# ETV5, sequence (P41161 whole entry): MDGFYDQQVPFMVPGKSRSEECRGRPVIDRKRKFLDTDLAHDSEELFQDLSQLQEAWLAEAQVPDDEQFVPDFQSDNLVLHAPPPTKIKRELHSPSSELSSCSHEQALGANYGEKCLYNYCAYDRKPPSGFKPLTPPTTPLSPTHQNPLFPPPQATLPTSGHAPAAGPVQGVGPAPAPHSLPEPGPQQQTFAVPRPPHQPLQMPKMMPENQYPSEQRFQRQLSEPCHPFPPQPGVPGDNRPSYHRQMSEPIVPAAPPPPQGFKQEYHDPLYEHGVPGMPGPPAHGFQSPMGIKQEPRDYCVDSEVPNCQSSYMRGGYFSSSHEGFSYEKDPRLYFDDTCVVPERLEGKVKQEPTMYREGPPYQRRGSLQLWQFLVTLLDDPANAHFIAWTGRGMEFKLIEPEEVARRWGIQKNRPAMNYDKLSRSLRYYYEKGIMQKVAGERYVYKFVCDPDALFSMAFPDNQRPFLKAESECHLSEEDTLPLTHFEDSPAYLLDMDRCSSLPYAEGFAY
# In short: as §1
# [3] = target: HSF1 (Homo sapiens, UniProt Q00613 1-529); settings: protein: recombinant; tags: N-terminal GST; chain copies: 3; dsDNA, one strand shown
# HSF1, sequence (Q00613 whole entry): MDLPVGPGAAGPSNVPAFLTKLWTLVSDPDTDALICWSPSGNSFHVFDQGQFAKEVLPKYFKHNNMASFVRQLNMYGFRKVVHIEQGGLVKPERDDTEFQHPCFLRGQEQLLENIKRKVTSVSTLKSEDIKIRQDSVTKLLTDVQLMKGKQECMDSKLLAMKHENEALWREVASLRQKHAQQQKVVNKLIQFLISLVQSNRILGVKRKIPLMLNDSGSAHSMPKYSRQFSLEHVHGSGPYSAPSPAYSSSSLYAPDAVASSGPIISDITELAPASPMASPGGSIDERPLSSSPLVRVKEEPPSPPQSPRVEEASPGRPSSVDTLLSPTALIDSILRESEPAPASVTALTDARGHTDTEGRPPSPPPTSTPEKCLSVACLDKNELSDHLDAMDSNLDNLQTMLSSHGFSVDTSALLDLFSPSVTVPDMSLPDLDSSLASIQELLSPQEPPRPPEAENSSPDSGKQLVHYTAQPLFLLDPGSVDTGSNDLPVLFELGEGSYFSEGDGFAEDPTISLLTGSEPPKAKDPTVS
# In short: as §1
# [4] = target: T2, SPIC (Homo sapiens, UniProt Q8N5J4 1-248); settings: protein: recombinant; tags: N-terminal GST; dsDNA, one strand shown
# T2 sequence: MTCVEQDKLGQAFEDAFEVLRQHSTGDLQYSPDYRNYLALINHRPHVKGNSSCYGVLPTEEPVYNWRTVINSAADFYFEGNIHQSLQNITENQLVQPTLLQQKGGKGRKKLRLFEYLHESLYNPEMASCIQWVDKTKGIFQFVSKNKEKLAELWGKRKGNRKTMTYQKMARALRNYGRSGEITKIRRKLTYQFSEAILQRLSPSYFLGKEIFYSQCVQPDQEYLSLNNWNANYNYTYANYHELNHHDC
# In short: as §1
# [5] = target: ELF4 (Homo sapiens, UniProt Q99607 1-663); settings: protein: recombinant; tags: N-terminal GST; dsDNA, one strand shown
# ELF4, sequence (Q99607 whole entry): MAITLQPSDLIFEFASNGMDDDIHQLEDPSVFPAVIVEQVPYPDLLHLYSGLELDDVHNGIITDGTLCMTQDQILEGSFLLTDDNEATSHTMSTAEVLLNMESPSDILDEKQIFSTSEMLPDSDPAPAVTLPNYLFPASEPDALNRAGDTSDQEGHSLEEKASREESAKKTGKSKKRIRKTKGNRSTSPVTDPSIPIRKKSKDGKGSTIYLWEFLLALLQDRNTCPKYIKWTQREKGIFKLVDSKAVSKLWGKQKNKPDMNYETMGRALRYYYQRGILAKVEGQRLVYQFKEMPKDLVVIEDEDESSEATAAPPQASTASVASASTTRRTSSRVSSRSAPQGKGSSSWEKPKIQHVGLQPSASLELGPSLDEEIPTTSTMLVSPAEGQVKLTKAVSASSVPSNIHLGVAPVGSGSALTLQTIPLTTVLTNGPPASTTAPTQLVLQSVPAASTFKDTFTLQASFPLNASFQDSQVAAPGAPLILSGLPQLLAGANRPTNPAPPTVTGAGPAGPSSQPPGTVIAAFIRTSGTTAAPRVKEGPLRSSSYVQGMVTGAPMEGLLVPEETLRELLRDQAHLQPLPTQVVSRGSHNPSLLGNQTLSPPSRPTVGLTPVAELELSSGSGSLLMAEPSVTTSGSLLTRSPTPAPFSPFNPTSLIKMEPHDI
# In short: as §1
# [6] = target: T3, ELK4 (Homo sapiens, UniProt P28324-2 1-405); settings: protein: recombinant; tags: N-terminal GST; dsDNA, one strand shown
# T3 sequence: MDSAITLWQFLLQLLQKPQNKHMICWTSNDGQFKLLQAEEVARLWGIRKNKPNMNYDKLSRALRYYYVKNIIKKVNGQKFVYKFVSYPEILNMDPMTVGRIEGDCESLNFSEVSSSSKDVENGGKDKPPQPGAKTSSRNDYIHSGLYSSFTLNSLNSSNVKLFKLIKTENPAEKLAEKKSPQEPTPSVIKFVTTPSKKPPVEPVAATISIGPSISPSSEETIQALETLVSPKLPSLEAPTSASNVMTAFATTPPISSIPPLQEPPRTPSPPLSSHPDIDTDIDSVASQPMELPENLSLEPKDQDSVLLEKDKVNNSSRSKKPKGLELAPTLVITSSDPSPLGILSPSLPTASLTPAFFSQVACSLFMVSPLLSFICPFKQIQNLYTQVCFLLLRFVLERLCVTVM
# In short: as §1
# [7] = target: T4, ETV2 (Homo sapiens, UniProt O00321 1-342); settings: protein: recombinant; tags: N-terminal GST; dsDNA, one strand shown
# T4 sequence: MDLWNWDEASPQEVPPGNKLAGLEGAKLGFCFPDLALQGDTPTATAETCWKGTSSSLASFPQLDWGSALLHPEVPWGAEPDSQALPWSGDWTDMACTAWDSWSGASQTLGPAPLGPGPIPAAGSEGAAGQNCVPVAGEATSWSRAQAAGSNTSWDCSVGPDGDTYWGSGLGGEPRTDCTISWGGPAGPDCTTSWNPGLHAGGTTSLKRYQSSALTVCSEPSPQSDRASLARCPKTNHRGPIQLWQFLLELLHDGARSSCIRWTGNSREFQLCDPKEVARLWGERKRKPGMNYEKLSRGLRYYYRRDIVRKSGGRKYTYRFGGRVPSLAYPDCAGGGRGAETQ
# In short: as §1
# [8] = target: T5, ELF3 (Homo sapiens, UniProt P78545 1-371); settings: protein: recombinant; tags: N-terminal GST; dsDNA, one strand shown
# T5 sequence: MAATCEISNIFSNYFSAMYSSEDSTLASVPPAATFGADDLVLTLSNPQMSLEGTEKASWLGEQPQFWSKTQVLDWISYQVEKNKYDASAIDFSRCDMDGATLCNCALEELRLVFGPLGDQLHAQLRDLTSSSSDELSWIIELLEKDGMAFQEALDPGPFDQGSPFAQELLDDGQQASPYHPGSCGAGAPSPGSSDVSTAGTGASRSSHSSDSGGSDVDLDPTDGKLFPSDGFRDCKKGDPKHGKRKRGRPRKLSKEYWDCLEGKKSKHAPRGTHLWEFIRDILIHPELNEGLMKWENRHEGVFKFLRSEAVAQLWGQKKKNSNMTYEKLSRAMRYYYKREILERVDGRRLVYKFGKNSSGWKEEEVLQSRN
# In short: as §1
# [9] = target: CRX (Homo sapiens, UniProt O43186 1-299); settings: protein: recombinant; tags: N-terminal GST; dsDNA, one strand shown
# CRX, sequence (O43186 whole entry): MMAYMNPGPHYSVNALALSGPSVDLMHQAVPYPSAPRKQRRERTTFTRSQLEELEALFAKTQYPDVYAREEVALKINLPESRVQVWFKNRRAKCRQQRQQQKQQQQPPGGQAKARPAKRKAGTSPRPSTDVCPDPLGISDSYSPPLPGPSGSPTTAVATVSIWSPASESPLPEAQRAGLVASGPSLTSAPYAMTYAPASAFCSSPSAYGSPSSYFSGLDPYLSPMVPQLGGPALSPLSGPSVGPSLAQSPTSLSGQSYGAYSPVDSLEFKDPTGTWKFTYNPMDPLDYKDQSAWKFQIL
# In short: as §1
# [10] = target: ETV1 (Homo sapiens, UniProt P50549 1-477); settings: protein: recombinant; tags: N-terminal GST; dsDNA, one strand shown
# ETV1, sequence (P50549 whole entry): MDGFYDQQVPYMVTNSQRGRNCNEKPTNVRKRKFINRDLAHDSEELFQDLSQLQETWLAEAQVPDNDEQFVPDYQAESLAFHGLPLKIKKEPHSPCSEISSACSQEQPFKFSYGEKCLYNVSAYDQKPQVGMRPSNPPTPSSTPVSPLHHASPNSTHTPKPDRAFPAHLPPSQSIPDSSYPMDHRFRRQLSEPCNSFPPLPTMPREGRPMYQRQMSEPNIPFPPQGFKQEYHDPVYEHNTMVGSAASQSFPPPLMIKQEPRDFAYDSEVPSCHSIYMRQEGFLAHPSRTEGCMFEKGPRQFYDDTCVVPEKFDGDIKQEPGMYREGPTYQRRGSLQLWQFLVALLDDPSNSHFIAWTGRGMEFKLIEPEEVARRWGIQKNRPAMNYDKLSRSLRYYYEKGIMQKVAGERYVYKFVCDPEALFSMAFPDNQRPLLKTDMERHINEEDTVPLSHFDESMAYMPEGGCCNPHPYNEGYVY
# In short: as §1
sequence,measurement,setting,value
TACATA,binding signal,[1],"1.21 fold enrichment (6-mer frequency, TF over GST control)"
same,binding signal,[2],"1.24 fold enrichment (6-mer frequency, TF over GST control)"
same,binding signal,[3],"1.15 fold enrichment (6-mer frequency, TF over GST control)"
same,binding signal,[4],"1.36 fold enrichment (6-mer frequency, TF over GST control)"
same,binding signal,[5],"1.22 fold enrichment (6-mer frequency, TF over GST control)"
same,binding signal,[6],"1.22 fold enrichment (6-mer frequency, TF over GST control)"
same,binding signal,[7],"1.24 fold enrichment (6-mer frequency, TF over GST control)"
same,binding signal,[8],"1.18 fold enrichment (6-mer frequency, TF over GST control)"
same,binding signal,[9],"1.27 fold enrichment (6-mer frequency, TF over GST control)"
same,binding signal,[10],"1.25 fold enrichment (6-mer frequency, TF over GST control)"
